# Screening data deposited in PubChem by National Center for Advancing Translational Sciences (NCATS).
# AMA1 RON2 block = inhibitors of Plasmodium falciparum AMA1-RON2 interaction; AlphaScreen AMA1-biotinylated RON2 peptide binding; Potency, µM (titrated, usually from 58.2 µM), without a hit: at the highest dose activity change, negative = inhibition, actives largely listed as inhibitors; 0.2% of 360,000 active; AID 720542;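 further: 0% = vehicle wells and -100% = peptide control; nearly all actives have a fitted effect of over 45% in size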
#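 AMA1 (3D7) with his tag at 25 nM final met compounds first, then biotinylated RON2 peptide at 25 nM; detection used donor plus acceptor beads, 10 µg/mL apiece, read by AlphaScreen after 30 min at room temperature.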
# NS1 function inh = blocks influenza NS1 protein function; Potency, µM (top dose mostly 46.1 µM), for inactives: top-dose activity, positive = more growth; 0.4% of 270,000 active; calls by dose curve; further: actives are rising curves; nearly all actives have a fitted effect of over 50% in size
#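 OD600 was taken as the measure of yeast growth restored by compound in an NS1-expressing S. cerevisiae strain. Cells had been washed out of glucose medium and diluted 1:100 into galactose -URA medium, pH 6.0.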
# LmPK inh = LmPK (Leishmania mexicana) enzyme inhibition; Q27686; purified LmPK, Kinase-Glo ATP luminescence, 1 h; Potency, µM (highest dose often 57.5 µM), without a hit: top-dose activity change, negative = inhibition, actives largely listed as inhibitors; 0.37% of 290,000 active; AID 1721; further: on the % scale 0 is the no-effect control and ±100 the full control effect
# Target sequence (Q27686 whole entry, looked up): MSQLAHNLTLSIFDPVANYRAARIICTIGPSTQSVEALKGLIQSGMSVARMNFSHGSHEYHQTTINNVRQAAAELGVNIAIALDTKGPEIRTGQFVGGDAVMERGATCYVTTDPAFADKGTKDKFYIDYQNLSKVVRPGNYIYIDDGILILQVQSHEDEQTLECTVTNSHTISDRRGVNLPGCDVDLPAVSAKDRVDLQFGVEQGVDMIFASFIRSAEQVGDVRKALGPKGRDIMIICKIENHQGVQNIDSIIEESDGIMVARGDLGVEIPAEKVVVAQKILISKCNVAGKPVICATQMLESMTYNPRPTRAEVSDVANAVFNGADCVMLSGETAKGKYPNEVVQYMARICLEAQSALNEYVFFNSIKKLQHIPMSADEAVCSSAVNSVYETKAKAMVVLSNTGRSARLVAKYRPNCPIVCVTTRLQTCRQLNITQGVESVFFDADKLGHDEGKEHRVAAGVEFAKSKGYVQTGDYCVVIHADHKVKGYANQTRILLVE
#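 Screened at intermediate enzyme activity to detect both inhibitors and activators: LmPK at 0.1 nM, with a 0.5 nM enzyme column as activation reference. PEP 0.5 mM, ADP 0.1 mM; ATP detected by luminescence after 1 h.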
# RE007 growth inh = less growth of the S. pombe RE007 Vpr strain | S. pombe RE007 Vpr strain, BacTiter-Glo ATP luminescence, 24 h | 0.21% of 360,000 active | Potency, µM (top dose mostly 92.2 µM), for the others: top-dose activity change, negative = less growth, most hits filed as inhibitors; active means well fitted falling curve with a large enough effect; inconclusive means small, poorly fitted or top-dose-only effect; inactive means no such curve, though single readings can be large or run the other way; further: on the % scale 0 is the no-effect control and ±100 the full control effect; nearly all actives have a fitted effect of over 50% in size
#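 Fission yeast strain RE007, carrying one chromosomally integrated HIV-1 vpr copy, was seeded at OD 0.01 in PMG+AL medium with 23 nL pinned compound. After 24 h at 30 °C and 99% humidity, viability was read by BacTiter-Glo luminescence.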
# Tb PYK inh = blocks Trypanosoma brucei pyruvate kinase; TbPYK enzyme, Kinase-Glo Plus ATP luminescence, 45 min; Potency, µM (doses to about 76.8 µM), for the others: at the highest dose activity, negative = inhibition, actives largely listed as inhibitors; 0.12% of 410,000 active; AID 624173; further: on the % scale 0 is the no-effect control and ±100 the full control effect; nearly all actives have a fitted effect of over 50% in size
#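 Screened from lowest to highest concentration, compounds were pinned into TbPYK/substrate mixtures, and ADP (130 uM final) was added. Plates sat at room temperature for 45 min prior to Kinase-Glo Plus detection by luminescence.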
# * = called active by the depositor; ? = inconclusive; · = no result shown; [ ] = dose if it differs, or a comment. Rows were chosen to be rich in hits. Some 0.92% of all compounds tested hit in one or more screens of this group. Unless noted, the call rests on the fitted dose curve; in most records, active means well fitted curve in the direction sought with a large enough effect; inconclusive means small, poorly fitted or top-dose-only effect, or another doubt; inactive means no such curve, though single readings can be large; an effect the other way counts as inactive or inconclusive. Potency means the concentration at half of the fitted maximal effect.
SMILES,AMA1 RON2 block,NS1 function inh,LmPK inh,RE007 growth inh,Tb PYK inh
CCc1ccc(S(=O)(=O)/N=C2\C=C(Nc3ccc(O)cc3)C(=O)c3ccccc32)cc1,25µM*,3%,-19%,-27%,?
CCn1c(SCC(=O)N2CCCC2)nc2c(c1=O)SCC2,-8%,10%,-4%,6%,-4%
C/C(=N\NC(=O)c1n[nH]c2c1CCC2)c1ccco1,4%,-4%,16µM*,-9%,?
O=C(NCCN1CCOCC1)c1cc(-c2ccc(O)cc2)on1,·,-17%,·,·,·
N#CC1(NC(=O)COC(=O)c2ccccc2[N+](=O)[O-])CCCCC1,15%,·,·,-2%,-15%
S=c1[nH]nc(-c2ccc(Cl)cc2)n1/N=C/C=C/c1ccco1,54%,5%,-9%,-1%,?
COc1cc(C(C[N+](=O)[O-])c2c(N)n(C)c(=O)n(C)c2=O)ccc1O (stereo unspecified),-11%,-32%,4%,?,-1%
Cc1ccc(C2CC2c2n[nH]c(=S)n2-c2ccc(Cl)cc2)cc1 (stereo unspecified),10%,2%,?,35%,?
O=C(/C=C/c1cccs1)N1CCc2ccccc21,-1%,-21%,14µM*,·,?
Cc1ccc(N2C(=O)N(CC(=O)Nc3cccc(Cl)c3)C(=O)C2C)cc1 (stereo unspecified),-25%,·,·,3%,-10%
O=C1C=CC(=Nc2cccc3c(N=C4C=CC(=O)O4)cccc23)O1,·,1%,·,·,·
COc1cc(OC)cc(-c2n[nH]c(=S)n2-c2ccc3c(c2)OCCO3)c1,58%,2%,-6%,1%,2.5µM*
CN1CCN(C(=O)c2cc(-c3ccc(O)cc3)on2)CC1,·,19%,·,·,·
FC(F)(F)Oc1ccc(Nc2nc3ccccc3o2)cc1,11%,-14%,1%,-24%,-9%
Cc1ccccc1N1C(=O)c2cc(N)ccc2N/C1=C\F,·,·,·,·,-5%
CCOC(=O)/C=C1/N(C)c2ccccc2C1(C)C,8%,-8%,-2%,-4%,0%
CC1CCN(S(=O)(=O)N2CCCC(C(=O)NCc3ccccc3Cl)C2)CC1 (stereo unspecified),10%,-4%,8%,-13%,-8%
CC(=O)Oc1cc(C)c(OC(C)=O)c2ccccc12,·,·,·,·,-1%
CC1=C(C(=O)OC2CCCC2)C(c2ccccc2C(F)(F)F)CC(=O)N1 (stereo unspecified),·,·,·,·,3%
COc1ccc(-n2sc3ccc(F)cc3c2=O)cc1,-5%,·,·,10µM*,?
CC(C)c1ccc(N2C(=O)CC(Sc3ncn[nH]3)C2=O)cc1 (stereo unspecified),-15%,-32%,2%,56µM*,-18%
Oc1ccc(-c2n[nH]c(=S)n2Cc2ccco2)cc1,26%,-4%,11µM*,-8%,?
CCCCC[CH2][Hg][S]C1=C2N=CNC2NC(N)=N1 (stereo unspecified),·,-65%,·,·,·
CCOc1ccc2c(c1)/C(=N/N1C(=O)c3ccccc3C1=O)C(=O)N2,-5%,·,-5%,-11%,-2%
COc1ccccc1-n1c(-c2ccccc2)c[nH]c1=S,62%,·,11µM*,8%,?
SMILES,AMA1 RON2 block,NS1 function inh,LmPK inh,RE007 growth inh,Tb PYK inh
COc1cccc(/C=N/NC(N)=S)c1OCc1ccccc1Cl,72%,5%,1%,15%,-3%
COC(=O)C1=C(C)NC(=O)/C1=C\c1cc(C)n(-c2ccccc2C)c1C,-17%,13%,0%,16µM*,-1%
CCN(CC)CCOC(=O)c1ccc(N)cc1Cl,·,·,·,·,-1%
N#CC1=C2SCN(c3ccccc3)CN2C(=O)CC1c1c(Cl)cccc1Cl (stereo unspecified),8%,11µM*,-12%,-4%,2.5µM*
CCN(CC)c1ccc(NC(=S)Nc2ccc(F)cc2)cc1,32µM*,·,-9%,-7%,-6%
CC(=O)c1cccc(NC(=O)CC(c2ccc(C)cc2)N2Cc3ccccc3C2=O)c1 (stereo unspecified),·,·,·,·,-1%
N/C(=N\OC(=O)c1ccc(Cl)cc1)c1[nH]ncc1Br,71%,-3%,10µM*,?,?
COCCn1c(CCc2ccccc2)n[nH]c1=S,3%,8%,-10%,11%,?
O=C(O)C1Nc2c(Cl)cc(Cl)cc2C2C=CCC12 (stereo unspecified),14µM*,10%,-2%,-30%,-28%
COc1ccc(Cc2n[nH]c(=S)n2-c2ccc3c(c2)OCCO3)cc1,48%,-3%,-25%,11%,?
CCOC(=O)c1c(C)oc2c1c(C(c1ccncc1)N1CCOCC1)c(O)c1ccccc12 (stereo unspecified),?,-104%,-2%,40µM*,-12%
O=c1c(CO)cc(CO)cc(CO)c1O,22µM*,-1%,5%,20%,1%
Cc1cccc(NC(=O)c2onc3c2CCCC3)n1,19%,-10%,13µM*,22µM*,?
COc1cc(/C=C/C(=O)c2ccc([N+](=O)[O-])o2)ccc1O,22%,·,·,13µM*,-5%
CCCCc1ccc(NC(=O)CSc2nc3ccccc3nc2N2CCOCC2)cc1,·,·,·,·,-2%
Cc1ccc(C(=O)ONc2ccc(N=O)cc2)cc1,1%,2%,10µM*,5.6µM*,?
O=C(Nc1ccc2ccccc2c1)c1onc2c1CCCC2,21%,-8%,-12%,3.5µM*,-1%
Cc1[nH]n(C(N)=S)c(=O)c1C(c1ccccc1)C(C#N)C#N (stereo unspecified),18%,-41%,0%,-6%,-14%
Nc1ccc(Oc2ccccc2-c2ccccc2)cc1,22µM*,·,·,-7%,3%
CCCCCc1cc(=O)oc2c(C(CCN3CCCC3)c3ccc(N(C)C)cc3)c(OC)cc(OC)c12 (stereo unspecified),8.9µM*,-1%,5%,8%,-3%
CCc1ccccc1NC(=O)c1sc(-n2nc(C)c(Cc3ccccc3)c2C)nc1C,·,·,·,·,3%
COc1ccc(C(CC(=O)NCc2ccccc2)N2Cc3ccccc3C2=O)cc1 (stereo unspecified),·,·,·,·,0%
CC(/C=C/C=C(\C)C(=O)O[C@@H]1O[C@H](CO[C@@H]2O[C@H](CO)[C@@H](O)[C@H](O)[C@H]2O)[C@@H](O)[C@H](O)[C@H]1O)=C\C=C\C=C(C)\C=C\C=C(/C)C(=O)O[C@@H]1O[C@H](CO[C@@H]2O[C@H](CO)[C@@H](O)[C@H](O)[C@H]2O)[C@@H](O)[C@H](O)[C@H]1O,·,·,·,·,-1%
COc1cccc(C(c2c(NC(=O)c3ccccc3)sc(C)c2C)N2CCN(C)CC2)c1 (stereo unspecified),10%[2.32 µM],5%,-2%,4%,-1%
O=C1NC(=S)N(c2ccccc2)C(=O)/C1=C/c1ccco1,8.9µM*,?,17%,2%,?
O=c1nccc(Nc2ccccc2)[nH]1,0%,3%,-3%,6%,-1%
c1ccc(Nc2nc3ccccc3o2)cc1,3%,-56%,16µM*,?,-6%
CCOc1ccc(N=Nc2c(=O)[nH]n3c(=O)cc(C)[nH]c23)cc1,-1%,-1%,14µM*,?,-12%
CCOC(=O)c1c(C)[nH]c2cc(Br)c(O)cc12,10%,-30%,3%,4%,1%
O=C(O)CNC(=O)CNC(=O)CNC(=O)CSC(=O)c1ccccc1,·,·,·,·,4%
